The text below walks through data of PubChem BioAssay AID743286 (National Center for Advancing Translational Sciences (NCATS), 2014).

About 340 (31%) of roughly 1,100 compounds were called active. Roughly 40% stayed inconclusive and do not appear here. The call rests on the fitted dose curve; in most records, active means well fitted inhibition curve with a large enough effect; inconclusive means small, poorly fitted or top-dose-only effect; inactive means flat fitted curve, though single readings scatter. Only a sample is shown. Where a call stands in place of a potency, no number is given.
Potency means the concentration at half of the fitted maximal effect.

Phosphatidylinositol 5-phosphate 4-kinase type-2 alpha (Homo sapiens), sequence (P48426 whole entry, looked up, canonical isoform): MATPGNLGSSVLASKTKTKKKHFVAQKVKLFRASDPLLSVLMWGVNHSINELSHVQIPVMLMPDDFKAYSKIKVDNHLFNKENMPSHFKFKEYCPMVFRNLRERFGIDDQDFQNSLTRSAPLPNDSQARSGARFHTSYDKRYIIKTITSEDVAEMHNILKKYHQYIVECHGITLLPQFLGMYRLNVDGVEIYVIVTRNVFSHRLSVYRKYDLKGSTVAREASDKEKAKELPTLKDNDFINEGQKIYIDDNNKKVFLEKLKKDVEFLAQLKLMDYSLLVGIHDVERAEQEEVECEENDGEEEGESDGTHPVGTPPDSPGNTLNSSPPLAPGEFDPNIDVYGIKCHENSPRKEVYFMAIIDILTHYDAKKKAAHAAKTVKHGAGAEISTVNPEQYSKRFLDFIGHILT

The test deals with Phosphatidylinositol 5-phosphate 4-kinase type-2 alpha (Homo sapiens) (UniProt P48426). Nature of the test: qHTS for Inhibitors of PI5P4K: Confirmation in Primary Assay. Further: nearly all actives have a fitted effect of over 65% in size. Particulars: PI5P4Kalpha enzyme, ADP-Glo luminescence, 60 min; series mostly up to 76.9 µM. The text has this:
In addition to finding PI5P, we discovered the type II phosphatidylinositol 5-phosphate 4-kinase (PI5P4K) family (alpha, beta, gamma isoforms) that catalyze the conversion of PI5P to PI(4,5)P2. Alternatively, PI(4,5)P2 can also be synthesized through phosphatidylinositol-4-phosphate (PI4P) by the type I phosphatidylinositol 4-phosphate 5-kinases (PI4P5K). These PI5P4K enzymes therefore represent one way by which cells can regulate endogenous PI5P levels and play important roles in insulin signaling and in stress responses. […] A qHTS PI5P4K-alpha ADP-Glo assay was developed to identify specific modulators of human PI5P4K, phosphatidylinositol-5-phosphate 4-kinase (Type II PIPK). This assay was screened against the MLSMR containing ~400,000 small molecules (PubChem AID 652105). To confirm that the hits were not interacting with the detection enzyme system, a 1536-well counterscreen against the ADP-Glo kit (Promega) was utilized, as described in Davis et al., 2013 [1]. Davis et al., PLoS One. 2013;8(1):e54127. NIH Chemical Genomics Center [NCGC] NIH Molecular Libraries Probe Centers Network [MLPCN] MLPCN Grant: MH096575 Assay Submitter (PI): Atsuo Sasaki, Beth Israel Deaconess Medical Center
2 microL of PI5P4Kalpha/substrate buffer (columns 1-2, 5-48) are dispensed into Greiner white solid bottom 1536-well assay plates; column 3 receives only PI5P4Kalpha buffer as 0x substrate controls; column 4 receives only substrate buffer as 0x PI5P4Kalpha controls. Final assay buffer consists of 0.038 M HEPES pH 7.4, 0.28 mM EGTA, 0.1% CHAPS, and 5% DMSO (final concentration). Compounds are then transferred via Kalypsys pin tool equipped with 1536-pin array (10 nL slotted pins, V&P Scientific, San Diego, CA). Following addition of compound, 1 microL of ATP (5 microM final concentration, all columns) is added to initiate the reaction. ATP is diluted in an assay buffer consisting of 0.02 M HEPES pH 7.4, 60 mM MgCl2, 15 microM ATP, and 0.1% CHAPS. The plates are then incubated at room temperature for 60 minutes. ADP-Glo reagent 1 is added (2 microL) and plates incubated for 45 minutes, before ADP-Glo reagent 2 (4 microL) is added and plates incubated for 30 minutes. They are then transferred to a ViewLux high-throughput CCD imager (PerkinElmer) wherein single end-point measurements of luminescence are acquired using a clear filter.
In general terms: qHTS replaces the single test concentration by a dilution series.
For `CCC(=O)Oc1ccc(C(=O)Nc2cccc(C(=O)c3ccccc3)c2)cc1`, the Potency was 8.91 µM (active). To `N#CC1c2ccccc2-n2nncc2CN1Cc1cc(Cl)cc(Cl)c1` (stereo not given) belongs “inactive”; to `COc1ccc(C(=O)C2CCCN(Cc3ccon3)C2)c(OC)c1` (stereo not given), “inactive”.

As for `CC(C)NCC(O)c1ccc(C2CCCC2)cc1` (stereo not given), the Potency result is “inactive”.

Take `COC(=O)C1=C(c2ccc(F)cc2F)C[C@@H]2CC[C@H]1N2C(=O)NC1Cc2ccccc2C1`: the Potency result was “inactive”.
